The record followed here is PubChem BioAssay (NCATS).

Inconclusive results are not listed. Entries that show only a call come without a potency. Calls of active or inactive are those of the source. The call rests on the fitted dose curve; in most records, active means well fitted inhibition curve with a large enough effect; inconclusive means small, poorly fitted or top-dose-only effect; inactive means flat fitted curve, though single readings scatter.

The nature of this test: P-glycoprotein substrates identified in KB-8-5-11 adenocarcinoma cell line, qHTS therapeutic library screen (AID 1346987). Further: nearly all actives have a fitted effect of over 65% in size. Particulars: KB-8-5-11 (P-gp overexpressing) viability, CellTiter-Glo, 72 h; series mostly up to 44.5 µM. The method, boiled down:
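Human cervical adenocarcinoma KB-8-5-11 cells, selected in colchicine to over-express P-gp and assayed without it, were exposed for 72 h to titrated compounds. An ATP-based luminescent viability signal gave AC50.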
(In qHTS, concentration-response curves come from the screen itself.)
For `C/C=C1/[C@H](O[C@@H]2O[C@H](CO)[C@@H](O)[C@H](O)[C@H]2O)OC=C(C(=O)OC)[C@H]1CC(=O)O[C@@H]1O[C@H](CO)[C@@H](O)[C@H](O)[C@H]1O`, the Potency result is “inactive”.

Regarding `C/C=C/C=C/C=C/C(=O)O[C@@H]1[C@@H](OC)C2=C(C(=O)N(C(C)C(=O)O)C2)[C@@]2(C)CCCC(C)(C)[C@H]12` (stereo partly drawn), the Potency entry was “inactive”.

`C[C@@H]1O[C@@H](O[C@H]2[C@H](OC(=O)C34CCC5(C)C(=CCC6C7(C)CC(O)C(O[C@@H]8O[C@H](C(=O)O)[C@@H](O)[C@H](O)[C@H]8O)C(C)(C(=O)O)C7CCC65C)C3CC(C)(C)CC4O)O[C@H](C)[C@@H](O)[C@@H]2O)[C@H](O)[C@@H](O[C@@H]2OC[C@](O)(CO)[C@H]2O[C@@H]2O[C@H](CO)[C@@H](O)[C@H](O)[C@H]2O)[C@H]1O` (stereo partly drawn): the activity change, negative = cytotoxicity was 5.75% [at 9.29 µM] (inactive).

As to `C=C1CC2C3(C)C(O)CC(=O)C(C)(C)C3C(OC(C)=O)C(OC(C)=O)C2(C)C2C(=O)OC(C)(C(=O)OC)C(=O)C12C` (stereo not drawn), the Potency entry is “inactive”.

`COc1ccccc1CC(C(=O)O)N(C)C(=O)c1ccccc1` (stereo not drawn): the Potency result was “inactive”.

`CC(=O)N(O)CCCCCN1C(=O)CCC1=O`: the Potency result was “inactive”.

In the case of `NC(=O)c1ccc(OCC2NC(=O)C3CCCN3C2=O)cc1` (stereo not drawn), the Potency entry was “inactive”.

For the compound `CC[C@@H](c1ccc(F)c(F)c1)n1c(C(=O)OC)c(-c2ccno2)[nH]c1=S`, the Potency result was “inactive”.

As to `CCOC(=O)c1ccnc(CNCC(=O)N(CC)CCN(C)C)c1`, the Potency entry was “inactive”.

As to `COc1cc(/C=C/C(=O)O[C@H]2[C@H](O)[C@@H](CO)O[C@@]2(CO)O[C@H]2O[C@H](COC(=O)c3ccc(O)cc3)[C@@H](O)[C@H](O)[C@H]2O)cc(OC)c1OC`, the Potency entry was “inactive”.

As to `CCOc1c2c(c(OCC)c3ccccc13)C(=O)N(c1ccc(CC(=O)NS(=O)(=O)c3ccccc3)cc1)C2`, the Potency result is “inactive”.

Regarding `COc1cc(/C=C/C(=O)OC[C@H]2O[C@H](O[C@]3(CO)O[C@H](CO)[C@@H](O)[C@@H]3O)[C@H](O)[C@@H](O)[C@@H]2O)cc(OC)c1O`, the Potency entry was “inactive”.

Turning to `CC(C)C1(O[C@@H]2O[C@H](CO)[C@@H](O)[C@H](O)[C@H]2O)CC=C(CO)CC1` (stereo partly drawn), the Potency entry is “inactive”.

Regarding `N#Cc1ccnc(N2C(=O)CC[C@H]2C(=O)N(c2cncc(F)c2)[C@H](C(=O)NC2CC(F)(F)C2)c2ccccc2Cl)c1`, the Potency entry is “inactive”.

Regarding `COC(=O)[C@H](CC1C=NC=N1)NCC12CC3CC(CC(C3)C1)C2` (stereo partly drawn), the Potency result was “inactive”.

With `CCNC(=O)[C@@H]1CCCN1C(=O)[C@H](CCCN=C(N)N)NC(=O)[C@H](CC(C)C)NC(=O)[C@@H](C)NC(=O)[C@H](Cc1ccc(O)cc1)NC(=O)[C@H](CO)NC(=O)[C@H](Cc1c[nH]c2ccccc12)NC(=O)[C@H](Cc1cnc[nH]1)NC(=O)[C@@H]1CCC(=O)N1`, the Potency result is “inactive”.

For `COC1(CC(C)C)NC(=O)C(O)(Cc2ccccc2)NC1=O` (stereo not drawn), the Potency entry is “inactive”.

Consider `C=C1CCC2C(C)(C)C(O)CCC2(C)C1CCC(C)CCOC(=O)CCC(=O)O` (stereo not drawn), for which the Potency result was “inactive”.

`O=C1C[C@@H](c2ccc(O)cc2)Oc2cc(O)ccc21`: the Potency entry is “inactive”.

Consider `COC(=O)C[C@@H]1C(C(=O)O)=CO[C@@H](O[C@@H]2O[C@H](CO)[C@@H](O)[C@H](O)[C@H]2O)/C1=C\COC(=O)/C=C\c1ccccc1`, for which the Potency entry was “inactive”.

For the compound `C[C@@]12C[C@]3(O)O[C@H](O1)[C@]1(COC(=O)c4ccccc4)[C@H]3C[C@@]12O[C@@H]1O[C@H](COC(=O)c2ccccc2)[C@@H](O)[C@H](O)[C@H]1O`, the Potency entry is “inactive”.

With `CCCOc1ccn2c(C(C)=O)cc(-c3ccccc3S(C)(=O)=O)c2c1`, the Potency entry is “inactive”.

For the compound `C=C1CC/C=C(/CO)C(=O)C[C@@H]2[C@@H]1CC2(C)C`, the Potency entry is “inactive”.

As to `CC(=O)O[C@@]1(C)C[C@@H](O)[C@]2(O)C=CO[C@@H](O[C@@H]3O[C@H](CO)[C@@H](O)[C@H](O)[C@H]3O)[C@@H]21`, the Potency entry is “inactive”.

For the compound `CCCCNC(=O)[C@@H]1Cc2ccccc2N1C(=O)[C@@H](N)CC`, the Potency result was “inactive”.

As for `CC(=O)O[C@H]1[C@H](C)[C@@H](O)[C@H]2[C@@H]1C=C(C(=O)O)[C@H]1C[C@@H]3[C@H]([C@H]21)[C@H]1C(=O)O[C@@H]2CC[C@@]3(C)O[C@]1(O)[C@@H]2C`, the Potency entry is “inactive”.

As for `COc1cc(NC(=O)c2ccccn2)ccc1Cl`, the Potency entry is “inactive”.

In the case of `CC(=O)N[C@H]1[C@H](O[C@H]2CC[C@@]3(C)C(CC[C@]4(C)C3CC=C3C5CC(C)(C)CC[C@]5(C(=O)O)[C@H](O[C@@H]5O[C@H](CO)[C@@H](O)[C@H](O)[C@H]5O)C[C@]34C)C2(C)C)O[C@H](CO[C@@H]2OC[C@H](O)[C@H](O)[C@H]2O[C@@H]2OC[C@@H](O)[C@H](O)[C@H]2O)[C@@H](O)[C@@H]1O` (stereo partly drawn), the outcome is “inactive [at 9.29 µM]”.
